From PubChem BioAssay come the findings set out here.

Activity calls are given as the source filed them.

The test system of experiment [1] is Plasmodium falciparum Sir2 (PF13_0152, Sir2A). As to the kind of experiment: Plasmodium falciparum Sir2A binding compounds – biochemical, small-molecule microarray, 635 nm fluorescence, primary screen (AID 1098).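 Also: score merges spot fluorescence intensity with its signal-to-noise ratio.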 To be noted: fluorescence 635 nm, higher = more signal.
Experiment [2] can be described thus: probe aDKK1 binding to arrayed compounds – biochemical, biotinylated probe, 635/667 nm fluorescence, primary screen (AID 1099).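 Also: score merges 667nm spot fluorescence with signal to noise across triplicate slides.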 The conditions noted are these: small-molecule microarray, higher = more signal.
Experiment [3] can be described thus: probe aCHRDL2 binding to arrayed compounds – biochemical, biotinylated probe, 635/667 nm fluorescence, primary screen (AID 1100). To be noted: small-molecule microarray, higher = more signal.
Experiment [4] can be described thus: change in splice reporter luminescence, either direction, cell-based, HEK293, spliceosome inhibition project, primary screen (AID 1101).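 Also: HEK293 cells carrying a splicing-competent luciferase reporter gene; test concentration not given here.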 The conditions noted are these: HEK293 splicing luciferase reporter, 24 h, higher = more signal, called active from +8 up or from −8 down. In general terms: Reporter assays use an easily measured gene product as a stand-in for the process of interest.

Experiment [5] deals with Fibroblast growth factor 10 (Homo sapiens) (UniProt O15520). As to the kind of experiment: compounds binding fibroblast growth factor 10 – biochemical, small-molecule microarray, 635 nm fluorescence, primary screen (AID 1102). To be noted: FGF10 binding, fluorescence 635 nm, higher = more signal.
Experiment [6] deals with glycogen synthase kinase-3 (GSK3A per assay name; protocol says GSK3B). Briefly: compounds binding glycogen synthase kinase-3 – biochemical, small-molecule microarray, 635 nm fluorescence, GSK3A, primary screen (AID 1103). Also: the record names both GSK3A and GSK3B. The conditions noted are these: fluorescence 635 nm, higher = more signal.
Experiment [7] addresses Epidermal growth factor receptor (Homo sapiens) (UniProt P00533). As to the kind of experiment: compounds binding epidermal growth factor receptor – biochemical, small-molecule microarray, 635 nm fluorescence, primary screen (AID 1104).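 Also: score merges 667 nm emission intensity with spot signal to noise over triplicate slides.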 To be noted: EGFR binding, higher = more signal.
The target of experiment [8] is Follistatin-related protein 3 (Homo sapiens) (UniProt O95633). Briefly: compounds binding follistatin-related protein 3 – biochemical, small-molecule microarray, 635 nm fluorescence, primary screen (AID 1105).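 Also: score merges emission near 667 nm and signal to noise per printed spot across three slides.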 To be noted: FSTL3 binding, higher = more signal.
Experiment [9] deals with Dickkopf-related protein 1 (Homo sapiens) (UniProt O94907). Briefly: small molecules binding DKK1 protein – biochemical, small-molecule microarray, 635 nm fluorescence scan, primary screen (AID 1106).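 Also: score merges emission near 667 nm with signal to noise over three replicate slides.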 To be noted: higher = more signal.
Experiment [10] has as its system Inhibin beta A chain (activin A). As to the kind of experiment: small molecules binding activin A – biochemical, small-molecule microarray, 635 nm fluorescence scan, primary screen (AID 1107).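 Also: mouse activin A protein probed at 4.33 µg/mL on printed slides; score merges bound-protein fluorescence near 667 nm with spot signal-to-noise.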 The conditions noted are these: INHBA, higher = more signal.
The subject of experiment [11] is Human papillomavirus type 1a protein E7 (residues 44-93). As to the kind of experiment: small molecules binding HPV E7 44-93 – biochemical, small-molecule microarray, residues 44-93, 635 nm fluorescence, primary screen (AID 1108).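 Also: E7 fragment applied at 1 µg/mL in TBST for 1 h at 4 C; score combines spot fluorescence with its signal to noise ratio.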 The conditions noted are these: fluorescence 635 nm, higher = more signal.
Experiment [12] can be described thus: hepatitis C replication reporter changes, two-sided – Huh7 cells, luciferase reporter, HCV replication inhibitor project, primary screen (AID 1109).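 Also: huh7 hepatoma cells harbouring a luciferase neomycin HCV replicon reporter; luciferase luminescence as measure of HCV replicon replication; test concentration not given here.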 To be noted: Huh7 HCV replicon luciferase reporter, 48 h; higher = more signal.
Experiment [13] deals with Left-right determination factor 2 (Homo sapiens) (UniProt O00292). As to the kind of experiment: small molecules binding LEFTY2 protein – biochemical, small-molecule microarray, 635 nm fluorescence scan, primary screen (AID 1110). The conditions noted are these: higher = more signal.
For experiment [14], the target named is Calmodulin-1 (Homo sapiens) (UniProt P0DP23). Briefly: small molecules binding calmodulin-1 with EGTA – biochemical, small-molecule microarray, Cy5-labelled CALM1, profiling panel (AID 1111).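 Also: labelled calmodulin applied in Tris saline Tween buffer holding calcium plus EGTA and DTT.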 To be noted: Cy5-CALM1 binding fluorescence, higher = more signal.
Experiment [15] has the same target. Briefly: small molecules binding Ca-loaded calmodulin-1 – biochemical, small-molecule microarray, Cy5-labelled CALM1, plus calcium, artefact control for SMM control-protein annotation, profiling panel (AID 1112).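 Also: score merges spot fluorescence with signal to noise from triplicate slides.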 To be noted: Cy5-CALM1 binding fluorescence, higher = more signal.
Experiment [16] is described as follows: probe aWnt5a binding to arrayed compounds – biochemical, biotinylated probe, 635/667 nm fluorescence, primary screen (AID 1113).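 Also: score merges 667 nm fluorescence intensity with signal-to-noise per printed feature.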 The conditions noted are these: small-molecule microarray, higher = more signal.
A short description of experiment [17]: probe aShh binding to arrayed compounds – biochemical, biotinylated probe, 635/667 nm fluorescence, primary screen (AID 1114).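 Also: probe is biotin-labelled aShh protein from a stem cell growth factor screen; measures binding of labelled protein to compounds printed on the slide; score merges feature fluorescence at 667 nm with signal-to-noise.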 The conditions noted are these: small-molecule microarray, higher = more signal.
The nature of experiment [18]: probe aNog binding to arrayed compounds – biochemical, biotinylated probe, 635/667 nm fluorescence, primary screen (AID 1115).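 Also: probe is biotinylated aNog protein used at 0.15 µg/mL for 1 h at 4 C; z-score combines 667 nm fluorescence of each spot with its signal to noise.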 The conditions noted are these: small-molecule microarray, higher = more signal.
In experiment [19] the target is Torsin-1A-interacting protein 1 (Homo sapiens) (UniProt Q5JTV8). Briefly: compound microarray binding of lysate hLAP1 – cell lysate, small-molecule microarray, COS7 lysate, 635/667 nm fluorescence, primary screen (AID 1116). The conditions noted are these: 635 nm fluorescence, higher = more signal.
Experiment [20] addresses Alpha-bungarotoxin (Bungarus multicinctus) (UniProt P60615). Briefly: compounds binding labelled alpha-BTX control protein – biochemical, small-molecule microarray, Alexa647 label, 635/667 nm fluorescence, artefact control for SMM control protein annotation, profiling panel (AID 1117). The conditions noted are these: alpha-BTX-A647 binding fluorescence, higher = more signal.

Sequence of Alpha-bungarotoxin (Bungarus multicinctus) (P60615 whole entry, looked up): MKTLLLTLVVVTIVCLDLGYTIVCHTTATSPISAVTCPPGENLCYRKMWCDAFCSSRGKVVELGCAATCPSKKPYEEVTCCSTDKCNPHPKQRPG
Sequence of Left-right determination factor 2 (Homo sapiens) (O00292 whole entry, looked up): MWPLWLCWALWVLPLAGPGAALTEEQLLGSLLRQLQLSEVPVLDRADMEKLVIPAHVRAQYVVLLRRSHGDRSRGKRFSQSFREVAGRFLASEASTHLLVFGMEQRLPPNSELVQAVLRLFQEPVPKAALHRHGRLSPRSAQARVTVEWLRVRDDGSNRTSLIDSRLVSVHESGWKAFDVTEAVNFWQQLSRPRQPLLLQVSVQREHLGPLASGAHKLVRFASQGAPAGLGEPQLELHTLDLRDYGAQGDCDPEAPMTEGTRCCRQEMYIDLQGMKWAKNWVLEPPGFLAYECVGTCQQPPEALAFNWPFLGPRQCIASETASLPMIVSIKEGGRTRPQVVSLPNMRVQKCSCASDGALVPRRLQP
Sequence of Torsin-1A-interacting protein 1 (Homo sapiens) (Q5JTV8 whole entry, looked up): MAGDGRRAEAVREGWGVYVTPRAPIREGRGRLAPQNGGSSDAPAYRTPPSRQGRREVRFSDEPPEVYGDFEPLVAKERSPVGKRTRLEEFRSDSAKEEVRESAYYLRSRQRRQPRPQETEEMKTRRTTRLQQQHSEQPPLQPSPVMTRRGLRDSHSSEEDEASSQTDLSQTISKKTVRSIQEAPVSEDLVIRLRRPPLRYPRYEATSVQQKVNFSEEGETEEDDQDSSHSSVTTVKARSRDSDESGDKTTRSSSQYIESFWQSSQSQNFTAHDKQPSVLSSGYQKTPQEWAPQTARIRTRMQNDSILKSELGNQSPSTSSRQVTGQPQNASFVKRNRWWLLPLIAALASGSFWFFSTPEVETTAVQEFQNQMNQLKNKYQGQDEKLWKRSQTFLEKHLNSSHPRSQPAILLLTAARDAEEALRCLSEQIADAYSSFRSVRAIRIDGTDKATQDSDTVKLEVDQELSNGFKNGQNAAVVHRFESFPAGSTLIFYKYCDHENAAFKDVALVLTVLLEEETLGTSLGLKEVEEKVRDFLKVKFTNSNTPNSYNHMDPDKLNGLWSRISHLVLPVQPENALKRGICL
Sequence of Dickkopf-related protein 1 (Homo sapiens) (O94907 whole entry, looked up): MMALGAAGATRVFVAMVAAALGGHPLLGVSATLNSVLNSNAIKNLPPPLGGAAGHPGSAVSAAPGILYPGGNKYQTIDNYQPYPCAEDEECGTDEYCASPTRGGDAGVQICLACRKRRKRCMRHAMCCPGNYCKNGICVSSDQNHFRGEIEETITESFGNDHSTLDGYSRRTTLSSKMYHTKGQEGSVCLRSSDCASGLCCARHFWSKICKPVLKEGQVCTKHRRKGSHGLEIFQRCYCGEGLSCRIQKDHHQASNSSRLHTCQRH
Sequence of Follistatin-related protein 3 (Homo sapiens) (O95633 whole entry, looked up): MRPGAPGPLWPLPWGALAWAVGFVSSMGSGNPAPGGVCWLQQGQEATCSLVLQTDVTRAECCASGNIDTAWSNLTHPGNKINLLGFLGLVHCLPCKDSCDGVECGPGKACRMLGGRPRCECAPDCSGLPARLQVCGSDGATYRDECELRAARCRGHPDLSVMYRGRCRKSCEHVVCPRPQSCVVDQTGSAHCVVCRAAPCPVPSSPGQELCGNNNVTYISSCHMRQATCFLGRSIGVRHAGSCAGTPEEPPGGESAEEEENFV
Sequence of Fibroblast growth factor 10 (Homo sapiens) (O15520 whole entry, looked up): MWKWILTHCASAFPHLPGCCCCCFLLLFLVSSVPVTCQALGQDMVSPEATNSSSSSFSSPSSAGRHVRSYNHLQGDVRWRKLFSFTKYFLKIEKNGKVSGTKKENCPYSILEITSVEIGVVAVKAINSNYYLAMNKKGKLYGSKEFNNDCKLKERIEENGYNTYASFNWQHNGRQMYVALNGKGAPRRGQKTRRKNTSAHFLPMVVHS
Sequence of Epidermal growth factor receptor (Homo sapiens) (P00533 whole entry, looked up): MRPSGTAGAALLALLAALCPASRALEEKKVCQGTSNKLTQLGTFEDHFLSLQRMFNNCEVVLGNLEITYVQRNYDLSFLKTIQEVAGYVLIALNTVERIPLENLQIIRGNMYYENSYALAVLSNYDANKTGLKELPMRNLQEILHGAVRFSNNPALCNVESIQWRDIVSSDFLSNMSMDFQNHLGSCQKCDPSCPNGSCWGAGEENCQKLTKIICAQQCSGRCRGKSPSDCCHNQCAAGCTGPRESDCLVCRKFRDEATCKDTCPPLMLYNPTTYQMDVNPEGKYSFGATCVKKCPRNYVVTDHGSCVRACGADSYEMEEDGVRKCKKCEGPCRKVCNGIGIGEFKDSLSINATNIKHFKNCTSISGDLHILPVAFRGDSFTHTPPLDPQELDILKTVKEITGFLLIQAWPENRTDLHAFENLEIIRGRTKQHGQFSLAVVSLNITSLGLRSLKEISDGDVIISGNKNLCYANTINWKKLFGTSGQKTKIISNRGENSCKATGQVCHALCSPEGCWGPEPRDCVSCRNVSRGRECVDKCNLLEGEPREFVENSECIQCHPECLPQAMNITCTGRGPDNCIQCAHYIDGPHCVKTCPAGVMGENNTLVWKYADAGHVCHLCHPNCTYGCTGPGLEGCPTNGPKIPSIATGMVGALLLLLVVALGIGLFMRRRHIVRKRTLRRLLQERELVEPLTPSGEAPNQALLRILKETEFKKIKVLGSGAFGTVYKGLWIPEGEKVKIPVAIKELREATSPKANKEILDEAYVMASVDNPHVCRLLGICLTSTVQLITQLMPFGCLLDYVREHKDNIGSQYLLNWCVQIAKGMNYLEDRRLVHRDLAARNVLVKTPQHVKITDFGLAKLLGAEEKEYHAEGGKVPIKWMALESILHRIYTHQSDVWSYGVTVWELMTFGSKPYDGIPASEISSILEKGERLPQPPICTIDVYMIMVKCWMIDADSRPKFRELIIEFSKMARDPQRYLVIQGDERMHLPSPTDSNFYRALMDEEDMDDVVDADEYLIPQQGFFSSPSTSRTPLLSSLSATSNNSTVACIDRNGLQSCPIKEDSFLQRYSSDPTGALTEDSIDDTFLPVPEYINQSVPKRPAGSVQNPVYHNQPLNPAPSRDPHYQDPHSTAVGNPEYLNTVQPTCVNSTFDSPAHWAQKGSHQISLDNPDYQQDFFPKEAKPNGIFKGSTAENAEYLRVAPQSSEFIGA

Regarding `Cc1ccc(N2C(=O)c3ccccc3[C@](C)(C(=O)NCC(F)(F)F)[C@@H]2c2ccc(CO)cc2)nc1`, the composite z-score is 0.919 in experiment [1]; 0.421 in [2]; 0.949 in experiment [3]; -0.975 in experiment [5]; -1.29 in experiment [6]; -1.27 in [7]. Also, the composite z-score in [8] is -1.82; in experiment [9], -1.15; in experiment [10] it was -0.528; in [11], -2.53; in [13], -1.47; in [14], -0.538. In addition, the composite z-score in [15] is 0.733; in experiment [16], -0.132; in experiment [17], -0.291; in [18] it was -0.136; in experiment [19] it was -0.438; in [20] it was -1.58. Moreover, the z-score is 0.21 (inactive) in experiment [4] and 0.208 in experiment [12].

Consider `COCCOC(=O)N1C(=O)[C@@]2(c3cc(C#CCNC(N)=O)ccc31)[C@H](C(=O)NC[C@H](O)c1ccccc1)[C@H]1C(=O)O[C@H](c3ccccc3)[C@H](c3ccccc3)N1[C@@H]2c1ccc(O)cc1`, for which the composite z-score in experiment [1] was 1.54; in experiment [2], 0.347; in [3] it was 0.925; in [5] it was 0.477; in experiment [6], 0.0604; in experiment [7] it was -0.0057. For the same compound, the composite z-score is 0.683 in [8]; -0.347 in experiment [9]; 0.7 in experiment [10]; 0.515 in experiment [11]; 0.0741 in [13]; 1.01 in [14]. In addition, the composite z-score in [15] was 0.571; in [16], -0.0203; in [17], -0.152; in experiment [18], -0.122; in [19], 0.138; in experiment [20] it was 1.04. The z-score is 0.012 (inactive) in experiment [4] and -0.249 in [12].

Regarding `CC(=O)NCCCC[C@@H]1NC(=O)[C@@H]2C[C@H](C(=O)O)[C@H](c3cccc(OCCO)c3)N2C1=O`, the composite z-score in experiment [1] is 1.25; in experiment [2], -0.018; in [3] it was -0.37; in experiment [5], 1.13; in experiment [6] it was 1.21; in [7] it was 0.782. Besides, the composite z-score was 0.787 in [8]; 1.21 in experiment [9]; -0.456 in experiment [10]; 0.952 in experiment [11]; 1.46 in experiment [13]; -0.188 in experiment [14]. Moreover, the composite z-score is -0.789 in experiment [15]; -0.0403 in [16]; -0.0626 in [17]; -0.37 in experiment [18]; 0.947 in experiment [19]; 1.03 in [20]. Besides, the values for the z-score in [4] and in experiment [12] were -0.877 (inactive) and 0.436, respectively.

As to `CCN(CC)c1ccc(N2CC=CC34O[C@@H]5C=CCOC(=O)[C@@H]5[C@H]3C(=O)N(C(C)CO)[C@@H]4C2=O)cc1` (stereo not given in full), the composite z-score was -0.928 in experiment [1]; 0.0831 in [2]; 0.495 in experiment [3]; -0.749 in [5]; -2.21 in experiment [6]; -1.5 in [7]. Also, the composite z-score in experiment [8] was -1.5; in experiment [9], -1.01; in [10], 0.509; in experiment [11], -1.09; in experiment [13], -1.21; in [14], -1.1. Further, the composite z-score in experiment [15] was -0.201; in experiment [16], -0.154; in experiment [17] it was -0.153; in [18], 0.166; in experiment [19], -0.438; in experiment [20], 0.0517. Also, the z-score in experiment [4] is -0.405 (inactive); in [12], -0.533.

On to `CCCCCN1CC=CC23O[C@@H]4/C=C\CCC(C)OC(=O)C4[C@H]2C(=O)N(CCCO)[C@@H]3C1=O` (stereo not given in full), for which the composite z-score in experiment [1] was 0.936; in experiment [2] it was -0.212; in experiment [3], 0.183; in [5], -0.753; in experiment [6], -0.723; in experiment [7], -1.36. The composite z-score in [8] is -1.24; in experiment [9], -0.543; in experiment [10], 0.797; in [11], -0.93; in experiment [13] it was -1.15; in experiment [14], -1.35. For the same compound, the composite z-score in experiment [15] is 0.0216; in [16], -0.194; in experiment [17], -0.2; in experiment [18], -0.0511; in experiment [19], 1.99; in experiment [20] it was 2.69. Also, the values for the z-score in experiment [4] and in experiment [12] were -0.246 (inactive) and -0.333, respectively.

Turning to `CC1CC/C=C\[C@H]2OC34C=CCN(C(C)C)C(=O)[C@H]3N(C(CO)C(C)C)C(=O)[C@@H]4C2C(=O)O1` (stereo not given in full), the composite z-score in experiment [1] is -0.144; in experiment [2], 0.0383; in experiment [3], 0.228; in experiment [5], -0.505; in experiment [6], -0.95; in experiment [7], -0.818. Also, the composite z-score was -0.253 in [8]; -0.429 in experiment [9]; 0.64 in experiment [10]; -1.48 in experiment [11]; -0.944 in [13]; -1 in experiment [14]. Further, the composite z-score in experiment [15] was -0.339; in experiment [16], -0.202; in [17] it was -0.0626; in experiment [18], -0.178; in experiment [19], 0.193; in experiment [20], -2.8. In addition, the z-score was -0.0607 (inactive) in experiment [4] and -0.403 in experiment [12].
